We go through ten compounds from PubChem BioAssay (NCI).

This is part of a sample that, as a whole, favours compounds with a hit. Of some 83,000 tested, about 20% had one in any assay.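 For each line, cells grew in 96-well plates with the test compound present at a single concentration for 48 hours.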 A number with no mark means an inactive call. Active and inactive are the calls of the source. How the source made its calls: active means growth percent below 10; inactive means the rest.

Common to all, as to assay: NCI-60 one-dose screen, 48 h (100 = growth as untreated, 0 = no growth, -100 = all killed)
The test system of assay [1] is SR leukemia. The conditions noted are these: 10 µM unless noted.
Assay [2] has as its system RPMI-8226 leukemia. The conditions noted are these: 10 µM unless noted.
The subject of assay [3] is OVCAR-8 ovarian. The note with it: 10 µM unless noted.
Assay [4] deals with OVCAR-5 ovarian. The conditions noted are these: 10 µM unless noted.
Assay [5] relates to OVCAR-4 ovarian. The note with it: 10 µM.
For assay [6], the system named is SK-OV-3 ovarian. The note with it: 10 µM unless noted.
The subject of assay [7] is IGROV1 ovarian. The conditions noted are these: 10 µM unless noted.
Assay [8] concerns OVCAR-3 ovarian. The note with it: 10 µM unless noted.
Assay [9] relates to HS 578T breast. The conditions noted are these: 10 µM unless noted.
The subject of assay [10] is NCI/ADR-RES ovarian. The note with it: 10 µM unless noted.
Assay [11] has as its system T-47D breast. The conditions noted are these: 10 µM unless noted.
Assay [12] deals with MDA-MB-435 melanoma. The conditions noted are these: 10 µM unless noted.
The subject of assay [13] is SW-620 colon. The note with it: 10 µM unless noted.
Assay [14] concerns MCF7 breast. The conditions noted are these: 10 µM unless noted.
The subject of assay [15] is HCT-116 colon. The note with it: 10 µM unless noted.
Assay [16] deals with HCC-2998 colon. The note with it: 10 µM unless noted.
The subject of assay [17] is KM12 colon. The conditions noted are these: 10 µM unless noted.
In assay [18] the test system is BT-549 breast. The conditions noted are these: 10 µM unless noted.

Regarding `COc1ccc(NC(=O)Nc2ccc(-c3cccnc3)cc2N2CCC(CO)CC2)cc1`, the growth was 95.2% in assay [1]; 54.4% in [2]; 79.1% in [3]; 49.6% in [4]; 73.8% in [5]; 71.7% in assay [6]. For the same compound, the growth in assay [7] is 110%; in assay [8], 40.2%; in assay [9] it was 62.6%; in assay [10] it was 64.4%; in assay [11] it was 68.8%; in assay [12], 26%. In addition, the growth in assay [13] was 65.2%; in [14] it was 31.8%; in assay [15] it was 12.5%; in [16], 42%; in [17], 38.8%.
Turning to `CC(C)CCNCC(C)(C)O`, the growth is 97.9% in assay [1]; 120% in assay [2]; 99.4% in [3]; 101% in assay [4]; 115% in [5]; 110% in [6]. Besides, the growth in assay [7] is 118%; in assay [8] it was 119%; in [9], 118%; in [10] it was 118%; in assay [18], 110%; in assay [12], 112%. For the same compound, the growth in [13], in assay [14], in assay [15] and in [16] was 109% each time.
In the case of `O=C(CSc1nccc(Nc2ccc(S(=O)(=O)Nc3ccccn3)cc2)n1)c1ccc(Cl)cc1`, the growth is 75.5% in assay [1]; 71.3% in assay [2]; 84.2% in assay [3]; 111% in [4]; 80.2% in assay [5]; 95.4% in assay [6]. Further, the growth was 77.9% in [7]; 95.8% in [8]; 89.1% in [9]; 103% in assay [10]; 50.6% in assay [11]; 118% in [12]. Besides, the growth is 105% in assay [13]; 91.4% in assay [14]; 92.2% in assay [15]; 106% in assay [16]; 97.6% in assay [17].
Turning to `CC1Cc2c(Cl)ncnc2N(C)c2ccc(Cl)cc21` (configuration not stated), the growth in [1] is 6.35% (active); in [2], -3.81% (active); in assay [3], 8.59% (active); in [4] it was 39.8%; in assay [5] it was 7.91% (active); in assay [6] it was 12%. In addition, the growth in assay [7] was 30.5%; in assay [8], 9.74% (active); in assay [9], 23.4%; in assay [10], 13.1%; in [11], 2.19% (active); in assay [12], 3.3% (active). Further, the growth was 7.64% (active) in assay [14], 7.96% (active) in assay [15], 36.9% in assay [16] and 10.1% in [17].
With `O=C(CCCSc1nc(-c2ccccc2)cc(-c2ccccc2)n1)NO`, the growth in assay [1] is 1.05% (active); in assay [2] it was 14.9%; in assay [3], 5.38% (active); in [4] it was 9.78% (active); in assay [5], 11.9%; in assay [6], -18.6% (active). The growth was 12.6% in assay [7]; -5.33% (active) in assay [8]; 45.2% in assay [9]; -12.1% (active) in assay [10]; -2.43% (active) in [11]; 12.3% in assay [12]. Moreover, the growth in [13] is 16%; in assay [14], 9.38% (active); in assay [15] it was 9.52% (active); in assay [16], 17.7%; in assay [17], 14.4%.
On to `O=C(O)c1cn(C2CC2)c2cc(N3CCN(Cc4cc(Cl)ccc4O)CC3)c(F)cc2c1=O`, for which the growth in assay [1] is 0.849% (active); in assay [2], 41.8%; in [3], 58.2%; in [4], 89.4%; in assay [5], 72.3%; in assay [6], 71%. Also, the growth in assay [7] is 44.8%; in [8] it was 81.2%; in [9], 74.1%; in assay [10], 72.7%; in assay [11] it was 67.4%; in assay [12], 74.2%. Also, the growth is 83.6% in assay [13], 54.6% in assay [14], 82.4% in assay [16] and 62.5% in [17].
In the case of `COC(=O)C(=Cc1ccccc1[N+](=O)[O-])C(=O)OC`, the growth in assay [1] was -22.3% (active); in [2] it was -18.6% (active); in [3], 49.8%; in assay [4] it was 56.6%; in [5], 21.6%; in [6], 69.7%. Besides, the growth in [7] is 37.9%; in [8], -17.9% (active); in assay [9], 34.5%; in assay [10], 21.9%; in assay [11], 22.6%; in assay [12], 15.5%. Further, the figures for the growth in [14], in assay [16] and in assay [17] were 15.4%, 55.2% and 15.7%, respectively.
Take `N#Cc1ccc(-c2ccc(COc3ccc(CC4SC(=O)NC4=O)cc3)cc2)cc1` (configuration not stated): the growth was 45.1% in assay [1]; 48.5% in assay [2]; 58.3% in assay [3]; 96.2% in assay [4]; 40.8% in assay [5]; 69.9% in assay [6]. For the same compound, the growth in [7] is 68.4%; in assay [8], 64.7%; in assay [9], 72.5%; in assay [10] it was 37.8%; in assay [11], 35.8%; in assay [12], 45.4%. For the same compound, the growth in assay [15] is 42.5%; in assay [16], 83.2%; in assay [17], 61.9%.
Take `O=C(OCc1ccc2c(Cl)cc(Cl)c(O)c2n1)N1CCN(C(=O)c2cc3cc(F)ccc3[nH]2)CC1`: the growth in [1] was 16.7%; in assay [2], 21.4%; in assay [3], 7.64% (active); in [4], 40.7%; in [5] it was 40%; in [6] it was 19.3%. Moreover, the growth was 11.2% in assay [7]; -44.1% (active) in [8]; 12.5% in [9]; 2.35% (active) in assay [10]; 62.2% in [11]; -54.5% (active) in assay [12]. In addition, the growth in assay [13] was 16.9%; in assay [14], 14.5%; in [15], 5.58% (active); in assay [16] it was 22.6%; in assay [17], -15.2% (active).
On to `COCCCNc1nc(NC(=O)c2cc(Br)cc(C(F)(F)F)c2)cc(-c2cccnc2)n1`, for which the growth in [1] is 83.4%; in [2], 65.6%; in assay [3], 87.5%; in [4], 100%; in assay [5] it was 92.3%; in assay [6] it was 92.2%. In addition, the growth was 91.3% in assay [7]; 109% in assay [8]; 83% in assay [9]; 99.5% in assay [10]; 65% in assay [11]; 88.4% in [12]. Besides, the growth in assay [13] was 86.9%; in assay [15] it was 85.6%; in assay [16] it was 114%; in assay [17], 105%.
